Our source for the outcome and AC50 values is PubChem BioAssay (EPA / NIEHS).

Broadly, the AC50 is the concentration at which the activity in the assay is half-maximal.

Assay [1] can be described thus: BSK_3C_VCAM1: BioMAP Diversity Plus: 3C Assay for Vascular cell adhesion molecule 1 (VCAM1) Biomarker Activity (AID 2282999). To be noted: BioMAP 3C HUVEC, VCAM1 ELISA, cytokine-stimulated; actives raise or lower the signal. The essentials:
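Human umbilical vein endothelial cells were dosed with compound for 24 h, after which cell-surface VCAM-1 was quantified by ELISA. Bidirectional curve fitting used DMSO as negative control and activity baseline.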
Background: ELISA stands for enzyme-linked immunosorbent assay.

Assay [2] is described as follows: BSK_4H_Eotaxin3: BioMAP Diversity Plus: 4H Assay for Eotaxin 3 Biomarker Activity (AID 2283000).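 As to outcome: CCL26 protein level quantified by ELISA in parallel with SRB cytotoxicity check.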 The note with it: primary human endothelial cells (HUVEC); actives raise or lower the signal. The essentials:
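Endothelial primary cells (human umbilical vein) exposed to compound for 24 h. ELISA detection of Eotaxin-3.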

Assay [3] addresses human Peroxisome Proliferator-activated Receptor delta (PPARd), PPARD (gene 5467) (UniProt Q03181). Put plainly: ATG_PPARd_TRANS: Attagene TRANS-FACTORIAL HepG2 Assay for human Peroxisome Proliferator-activated Receptor delta (PPARd) (AID 2283002; active = hit-call score of the fitted dose curve at least 0.9, where 1 is the maximum). The procedure, abridged:
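Multiplexed trans-activation format: HepG2 liver cells expressing exogenous NR-Gal4 chimeras and GAL4-UAS reporters were exposed for 24 h. Reporter mRNA was detected by RT-PCR with capillary electrophoresis fluorescence; activity fitted as gain of signal relative to DMSO.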

Read-out in assay [4]: Intercellular Adhesion Molecule 1 (ICAM1), ICAM1 (gene 3383)
Kind of assay: BSK_3C_ICAM1: BioMAP Diversity Plus: 3C Assay for Intercellular Adhesion Molecule 1 (ICAM1) Biomarker Activity (AID 2283003). The note with it: primary human endothelial cells (HUVEC); actives raise or lower the signal. The essentials:
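ICAM-1 levels measured by ELISA after HUVEC cultures in the 3C system had been dosed for 24 h. Gain or loss of signal relative to DMSO was fitted in both directions.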

In assay [5] the target is Retinoic acid receptor alpha (Homo sapiens) (UniProt P10276). Kind of assay: ATG_RARa_TRANS: Attagene TRANS-FACTORIAL HepG2 Assay for human Retinoic Acid Receptor alpha (RARa) (AID 2283005; active = hit-call score of the fitted dose curve at least 0.9, where 1 is the maximum). The essentials: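 HepG2 cells transiently transfected with multiple reporter units expressing chimeric RARα-GAL4 fusion, with GAL4-UAS-driven reporters. After 24 h compound exposure, reporter mRNA induction quantified by RT-PCR and capillary electrophoresis with fluorescent labeling; gain-of-signal fitted relative to DMSO control.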

A short description of assay [6]: BSK_3C_Proliferation: Cell Proliferation Assessment in the BioMAP Diversity Plus: 3C Assay (AID 2283006).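 As to AC50: potency may reflect either rise or fall in cell number versus DMSO.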 To be noted: primary human endothelial cells (HUVEC). The essentials: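 Read-out is total protein by SRB absorbance at 560 nm, taken as a proxy for relative cell number. Primary human umbilical vein endothelium cultured below confluence was dosed for 48 h, TCA-fixed and SRB-stained; curves were fitted bidirectionally versus DMSO.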

Assay [7] has as its target Peroxisome proliferator-activated receptor gamma (Homo sapiens) (UniProt P37231). Put plainly: ATG_PPARg_TRANS: Attagene TRANS-FACTORIAL HepG2 Assay for human Peroxisome Proliferator-activated Receptor-gamma (PPARg) (AID 2283007; active = hit-call score of the fitted dose curve at least 0.9, where 1 is the maximum). The essentials: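 Human hepatoma HepG2, transient MRTU transfection, 24 h treatment. mRNA reporter signal by RT-PCR plus capillary electrophoresis, fluorescence detection; fitted for increase over DMSO negative control.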

Assay [8] has as its target Nuclear receptor subfamily 1 group I member 2 (Homo sapiens) (UniProt O75469). Put plainly: ATG_PXR_TRANS: Attagene TRANS-FACTORIAL HepG2 Assay for human Pregnane X Receptor (PXR) (AID 2283008; active = hit-call score of the fitted dose curve at least 0.9, where 1 is the maximum). The procedure, abridged: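 Measures mRNA induction of a GAL4-UAS-driven reporter in human HepG2 cells transiently expressing PXR fused to Gal4, following 24 h treatment. DMSO served as negative control and baseline.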

Assay [9] addresses human Retinoic Acid Receptor gamma (RARg), RARG (gene 5916) (UniProt P13631). Put plainly: ATG_RARg_TRANS: Attagene TRANS-FACTORIAL HepG2 Assay for human Retinoic Acid Receptor gamma (RARg) (AID 2283009; active = hit-call score of the fitted dose curve at least 0.9, where 1 is the maximum). The essentials: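 Transient transfection of HepG2 with multi-reporter constructs, then 24 h chemical treatment. Total RNA isolated, reverse-transcribed, PCR-amplified, fluorescently labelled and resolved by capillary electrophoresis; activity scored as mRNA induction versus DMSO.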

The target of assay [10] is human RAR-related Orphan Receptor gamma (RORg), RORC (gene 6097) (UniProt P51449). Put plainly: ATG_RORg_TRANS: Attagene TRANS-FACTORIAL HepG2 Assay for human RAR-related Orphan Receptor gamma (RORg) (AID 2283011; active = hit-call score of the fitted dose curve at least 0.9, where 1 is the maximum). The essentials:
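Activity is scored as increase in GAL4-UAS reporter mRNA over DMSO, detected by fluorescent RT-PCR and capillary electrophoresis in HepG2 cells transiently expressing a RORg-Gal4 chimera, 24 h after dosing.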

Read-out in assay [11]: E-selectin (Homo sapiens) (UniProt P16581)
Put plainly: BSK_3C_Eselectin: BioMAP Diversity Plus: 3C Assay for Eselectin Biomarker Activity (AID 2283015).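 As to outcome: cell surface E-selectin protein quantified by ELISA 24 h after dosing.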 The note with it: primary human endothelial cells (HUVEC); actives raise or lower the signal. The essentials: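 Human vascular endothelium from umbilical vein is exposed to test chemicals for 24 h. E-selectin levels are read by ELISA and compared with DMSO controls.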

Read-out in assay [12]: Interleukin-1 alpha (IL1a), IL1A (gene 3552)
Put plainly: BSK_BE3C_IL1a: BioMAP Diversity Plus: BE3C Assay for Interleukin-1 alpha (IL1a) Biomarker Activity (AID 2283016). To be noted: primary human bronchial epithelial cells; actives raise or lower the signal. The procedure, abridged: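 BE3C primary human bronchial epithelium; cpd 24 h; IL-1a by ELISA; bidirectional fit vs DMSO; parallel SRB (0.1% SRB, 10% TCA fix, 560 nm) for cytotoxicity.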

Read-out in assay [13]: Monocyte Chemoattractant Protein-1 (MCP1), CCL2 (gene 6347)
Put plainly: BSK_3C_MCP1: BioMAP Diversity Plus: 3C Assay for Monocyte Chemoattractant Protein-1 (MCP1) Biomarker Activity (AID 2283017). To be noted: primary human endothelial cells (HUVEC); actives raise or lower the signal. The procedure, abridged:
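Endothelial cells from human umbilical vein are dosed with chemical, cultured 24 h, then assayed for MCP-1 by ELISA; both increases and decreases are modelled against DMSO controls.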

Read-out in assay [14]: Monocyte Chemoattractant Protein-1 (MCP1), CCL2 (gene 6347)
Put plainly: BSK_4H_MCP1: BioMAP Diversity Plus: 4H Assay for Monocyte Chemoattractant Protein-1 (MCP1) Biomarker Activity (AID 2283018). The note with it: primary human endothelial cells (HUVEC); actives raise or lower the signal. The procedure, abridged: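 ELISA read-out of MCP-1 from human vascular endothelial primary cells taken at 24 hours after compound exposure. Activity was fitted in both directions relative to DMSO, which served as negative control.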

Read-out in assay [15]: Human Leukocyte Antigen - DR isotype (HLADR), HLA-DRA (gene 3122)
Kind of assay: BSK_3C_HLADR: BioMAP Diversity Plus: 3C Assay for Human Leukocyte Antigen - DR isotype (HLADR) Biomarker Activity (AID 2283019).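 As to outcome: ELISA of cell-surface HLA-DR on HUVEC 24 h after dosing.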 The note with it: primary human endothelial cells (HUVEC); actives raise or lower the signal. The essentials:
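Endothelial cells from human umbilical vein are treated with test chemical; after 24 h, HLA-DR levels are measured by ELISA. Data are fitted in both directions using DMSO as the baseline.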

The target in assay [16] is human Retinoic Acid Receptor beta (RARb), RARB (gene 5915) (UniProt P10826). Kind of assay: ATG_RARb_TRANS: Attagene TRANS-FACTORIAL HepG2 Assay for human Retinoic Acid Receptor beta (AID 2283004; active = hit-call score of the fitted dose curve at least 0.9, where 1 is the maximum). The essentials:
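HepG2, transient MRTU transfection, NR–Gal4 chimera, 24 h treatment; RT-PCR plus CE fluorescence detection of reporter mRNA; gain of signal vs DMSO.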

The target of assay [17] is Retinoic acid receptor RXR-alpha (Homo sapiens) (UniProt P19793). Kind of assay: ATG_RXRa_TRANS: Attagene TRANS-FACTORIAL HepG2 Assay for human Retinoid X Receptor alpha (RXRa) (AID 2283012; active = hit-call score of the fitted dose curve at least 0.9, where 1 is the maximum). The essentials: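 Transient transfection of human HepG2 with multiple GAL4-UAS reporter constructs; 24 h compound exposure; total RNA isolated, reverse-transcribed, PCR-amplified, 6-FAM labelled, HpaI-cut, resolved by capillary electrophoresis. Positive-direction fit versus DMSO.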

Assay [18] deals with human Thyroid Receptor alpha (THRa1), THRA (gene 7067) (UniProt P10827). Kind of assay: ATG_THRa1_TRANS: Attagene TRANS-FACTORIAL HepG2 Assay for human Thyroid Receptor alpha (THRa1) (AID 2283014; active = hit-call score of the fitted dose curve at least 0.9, where 1 is the maximum). The essentials: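 First, HepG2 cells receive multiple GAL4-UAS reporter units and the chimeric receptor. They are then dosed for 24 h, after which RNA is reverse-transcribed, amplified, labelled, HpaI-cut and sized by capillary electrophoresis; gain relative to DMSO is scored.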

The target in assay [19] is human Retinoid X Receptor beta (RXRb), RXRB (gene 6257) (UniProt P28702). Kind of assay: ATG_RXRb_TRANS: Attagene TRANS-FACTORIAL HepG2 Assay for human Retinoid X Receptor beta (RXRb) (AID 2283013; active = hit-call score of the fitted dose curve at least 0.9, where 1 is the maximum). The essentials:
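Transfect HepG2 with GAL4-UAS multi-reporter constructs (chimeric NR-Gal4, TRANS format); dose compound 24 h; isolate RNA, RT-PCR, FAM primer extension, HpaI digest; quantify by capillary electrophoresis; positive direction vs DMSO.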

Assay [20] addresses human Peroxisome Proliferator-activated Receptor alpha (PPARa), PPARA (gene 5465) (UniProt Q07869). Kind of assay: ATG_PPARa_TRANS: Attagene TRANS-FACTORIAL HepG2 Assay for human Peroxisome Proliferator-activated Receptor alpha (PPARa) (AID 2283001; active = hit-call score of the fitted dose curve at least 0.9, where 1 is the maximum). The procedure, abridged:
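Gain-of-signal endpoint: reporter mRNA induction relative to DMSO, detected by fluorescent RT-PCR and capillary electrophoresis. HepG2 cells transiently carried GAL4-UAS-driven reporter units plus NR-Gal4 fusion; exposure lasted 24 h.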

SMILES strings stand for the structures. Results filed as inconclusive are left out. Calls of active or inactive are those of the source. The calls were made as follows, unless noted: active = hit-call score of the fitted dose curve at least 0.9, where 1 is the maximum; inactive = score below 0.9.

human Retinoid X Receptor beta (RXRb), RXRB (gene 6257), sequence (P28702 whole entry, looked up, the tested form may be a part): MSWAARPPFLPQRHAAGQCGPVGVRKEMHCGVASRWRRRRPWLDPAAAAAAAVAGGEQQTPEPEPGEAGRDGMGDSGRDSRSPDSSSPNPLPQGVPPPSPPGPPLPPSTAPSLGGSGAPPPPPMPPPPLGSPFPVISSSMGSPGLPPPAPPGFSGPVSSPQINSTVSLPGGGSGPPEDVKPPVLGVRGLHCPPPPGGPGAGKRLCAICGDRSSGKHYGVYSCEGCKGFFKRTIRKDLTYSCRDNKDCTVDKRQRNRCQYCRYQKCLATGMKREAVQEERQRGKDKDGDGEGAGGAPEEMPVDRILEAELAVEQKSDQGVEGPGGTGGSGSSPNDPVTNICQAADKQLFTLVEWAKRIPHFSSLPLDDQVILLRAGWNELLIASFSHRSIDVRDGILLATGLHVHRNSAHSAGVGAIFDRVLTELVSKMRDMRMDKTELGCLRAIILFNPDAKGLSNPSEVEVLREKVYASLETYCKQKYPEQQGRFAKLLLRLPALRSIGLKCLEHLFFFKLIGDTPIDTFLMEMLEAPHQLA
human Retinoic Acid Receptor gamma (RARg), RARG (gene 5916), sequence (P13631 whole entry, looked up): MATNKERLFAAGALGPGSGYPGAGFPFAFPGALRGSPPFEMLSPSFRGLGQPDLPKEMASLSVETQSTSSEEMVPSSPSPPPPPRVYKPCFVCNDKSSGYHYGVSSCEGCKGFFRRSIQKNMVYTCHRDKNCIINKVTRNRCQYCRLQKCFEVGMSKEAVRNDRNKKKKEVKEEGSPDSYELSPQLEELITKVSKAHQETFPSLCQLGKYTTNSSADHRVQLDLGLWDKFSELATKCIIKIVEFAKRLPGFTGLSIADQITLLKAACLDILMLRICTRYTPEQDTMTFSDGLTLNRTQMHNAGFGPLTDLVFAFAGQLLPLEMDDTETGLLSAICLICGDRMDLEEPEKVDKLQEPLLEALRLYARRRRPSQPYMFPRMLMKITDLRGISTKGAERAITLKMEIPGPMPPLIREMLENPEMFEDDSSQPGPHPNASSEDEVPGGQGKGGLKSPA
human Retinoic Acid Receptor beta (RARb), RARB (gene 5915), sequence (P10826 whole entry, looked up, the tested form may be a part): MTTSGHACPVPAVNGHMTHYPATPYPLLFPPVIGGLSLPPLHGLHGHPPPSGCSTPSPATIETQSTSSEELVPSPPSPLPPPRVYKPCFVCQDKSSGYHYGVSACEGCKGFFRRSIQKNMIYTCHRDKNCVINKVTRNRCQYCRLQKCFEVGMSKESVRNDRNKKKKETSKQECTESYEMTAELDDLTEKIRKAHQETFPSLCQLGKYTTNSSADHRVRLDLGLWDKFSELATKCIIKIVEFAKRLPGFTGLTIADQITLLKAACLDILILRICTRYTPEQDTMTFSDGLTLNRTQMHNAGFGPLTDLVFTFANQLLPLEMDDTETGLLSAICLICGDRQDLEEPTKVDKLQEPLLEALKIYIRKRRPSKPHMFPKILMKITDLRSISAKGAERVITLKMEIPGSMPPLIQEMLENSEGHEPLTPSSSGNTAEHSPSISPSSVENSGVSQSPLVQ
human RAR-related Orphan Receptor gamma (RORg), RORC (gene 6097), sequence (P51449 whole entry, looked up, the tested form may be a part): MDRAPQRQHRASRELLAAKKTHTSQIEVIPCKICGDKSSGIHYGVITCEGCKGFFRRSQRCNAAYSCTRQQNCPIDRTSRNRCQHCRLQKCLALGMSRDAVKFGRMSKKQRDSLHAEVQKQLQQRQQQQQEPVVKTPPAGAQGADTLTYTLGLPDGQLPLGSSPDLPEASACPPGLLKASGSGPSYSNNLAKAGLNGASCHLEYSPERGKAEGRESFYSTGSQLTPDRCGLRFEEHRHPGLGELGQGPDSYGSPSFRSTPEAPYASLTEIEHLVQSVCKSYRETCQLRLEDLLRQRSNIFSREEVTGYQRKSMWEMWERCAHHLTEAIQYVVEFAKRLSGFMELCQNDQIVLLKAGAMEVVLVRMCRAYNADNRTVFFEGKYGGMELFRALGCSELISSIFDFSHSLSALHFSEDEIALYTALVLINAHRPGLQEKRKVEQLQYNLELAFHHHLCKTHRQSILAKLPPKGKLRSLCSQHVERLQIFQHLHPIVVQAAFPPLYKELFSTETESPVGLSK
E-selectin (Homo sapiens), sequence (P16581 whole entry, looked up): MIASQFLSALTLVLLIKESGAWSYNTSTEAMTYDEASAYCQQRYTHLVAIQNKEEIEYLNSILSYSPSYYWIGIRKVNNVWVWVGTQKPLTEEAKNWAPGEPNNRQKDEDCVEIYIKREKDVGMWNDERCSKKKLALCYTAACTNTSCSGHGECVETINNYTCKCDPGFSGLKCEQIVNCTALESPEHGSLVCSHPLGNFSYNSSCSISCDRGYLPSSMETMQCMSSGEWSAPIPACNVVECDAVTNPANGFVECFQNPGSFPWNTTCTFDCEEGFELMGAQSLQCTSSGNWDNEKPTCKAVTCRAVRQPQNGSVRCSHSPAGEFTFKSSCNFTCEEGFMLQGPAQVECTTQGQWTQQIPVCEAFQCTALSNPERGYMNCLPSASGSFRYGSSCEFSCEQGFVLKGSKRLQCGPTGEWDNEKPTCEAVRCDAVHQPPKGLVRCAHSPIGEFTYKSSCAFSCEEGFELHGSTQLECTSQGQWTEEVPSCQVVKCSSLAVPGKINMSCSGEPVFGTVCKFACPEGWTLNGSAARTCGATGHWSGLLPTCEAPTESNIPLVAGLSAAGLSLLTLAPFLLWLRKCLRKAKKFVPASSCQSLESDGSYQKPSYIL
Nuclear receptor subfamily 1 group I member 2 (Homo sapiens), sequence (O75469 whole entry, looked up, the tested form may be a part): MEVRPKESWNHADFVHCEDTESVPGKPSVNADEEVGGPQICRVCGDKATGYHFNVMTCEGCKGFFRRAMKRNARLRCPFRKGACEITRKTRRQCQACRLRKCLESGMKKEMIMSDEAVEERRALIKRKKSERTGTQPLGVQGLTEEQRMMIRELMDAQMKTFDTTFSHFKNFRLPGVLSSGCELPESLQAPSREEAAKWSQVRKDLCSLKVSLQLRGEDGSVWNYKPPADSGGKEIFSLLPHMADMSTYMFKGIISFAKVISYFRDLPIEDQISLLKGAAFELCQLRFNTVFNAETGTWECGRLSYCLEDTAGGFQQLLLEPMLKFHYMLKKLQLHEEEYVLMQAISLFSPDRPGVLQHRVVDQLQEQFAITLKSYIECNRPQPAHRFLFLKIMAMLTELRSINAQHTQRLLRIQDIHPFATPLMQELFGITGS
human Thyroid Receptor alpha (THRa1), THRA (gene 7067), sequence (P10827 whole entry, looked up, the tested form may be a part): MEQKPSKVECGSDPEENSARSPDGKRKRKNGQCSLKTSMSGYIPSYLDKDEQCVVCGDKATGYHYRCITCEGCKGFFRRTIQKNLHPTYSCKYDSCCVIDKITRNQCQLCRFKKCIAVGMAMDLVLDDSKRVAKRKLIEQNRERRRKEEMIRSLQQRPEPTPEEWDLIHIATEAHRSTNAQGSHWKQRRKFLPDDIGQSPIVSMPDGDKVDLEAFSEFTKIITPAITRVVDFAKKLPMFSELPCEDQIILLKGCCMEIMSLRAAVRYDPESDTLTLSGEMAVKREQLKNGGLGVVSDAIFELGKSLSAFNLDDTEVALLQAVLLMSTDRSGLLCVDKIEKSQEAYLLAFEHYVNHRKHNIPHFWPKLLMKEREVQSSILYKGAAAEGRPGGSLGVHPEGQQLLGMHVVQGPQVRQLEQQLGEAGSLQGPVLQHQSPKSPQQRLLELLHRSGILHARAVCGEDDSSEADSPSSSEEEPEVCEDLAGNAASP
Retinoic acid receptor alpha (Homo sapiens), sequence (P10276 whole entry, looked up, the tested form may be a part): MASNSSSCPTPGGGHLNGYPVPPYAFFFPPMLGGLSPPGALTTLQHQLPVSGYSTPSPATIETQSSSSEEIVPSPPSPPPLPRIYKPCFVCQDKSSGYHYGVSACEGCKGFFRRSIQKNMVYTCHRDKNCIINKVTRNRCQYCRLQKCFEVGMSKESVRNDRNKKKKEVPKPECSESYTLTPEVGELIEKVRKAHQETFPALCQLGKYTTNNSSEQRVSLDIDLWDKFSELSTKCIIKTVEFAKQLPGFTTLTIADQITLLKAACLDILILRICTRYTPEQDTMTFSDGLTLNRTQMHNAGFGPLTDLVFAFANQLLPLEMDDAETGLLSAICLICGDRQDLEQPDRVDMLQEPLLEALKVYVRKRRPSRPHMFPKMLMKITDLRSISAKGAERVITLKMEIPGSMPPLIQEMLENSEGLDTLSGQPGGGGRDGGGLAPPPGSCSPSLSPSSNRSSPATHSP
Retinoic acid receptor RXR-alpha (Homo sapiens), sequence (P19793 whole entry, looked up, the tested form may be a part): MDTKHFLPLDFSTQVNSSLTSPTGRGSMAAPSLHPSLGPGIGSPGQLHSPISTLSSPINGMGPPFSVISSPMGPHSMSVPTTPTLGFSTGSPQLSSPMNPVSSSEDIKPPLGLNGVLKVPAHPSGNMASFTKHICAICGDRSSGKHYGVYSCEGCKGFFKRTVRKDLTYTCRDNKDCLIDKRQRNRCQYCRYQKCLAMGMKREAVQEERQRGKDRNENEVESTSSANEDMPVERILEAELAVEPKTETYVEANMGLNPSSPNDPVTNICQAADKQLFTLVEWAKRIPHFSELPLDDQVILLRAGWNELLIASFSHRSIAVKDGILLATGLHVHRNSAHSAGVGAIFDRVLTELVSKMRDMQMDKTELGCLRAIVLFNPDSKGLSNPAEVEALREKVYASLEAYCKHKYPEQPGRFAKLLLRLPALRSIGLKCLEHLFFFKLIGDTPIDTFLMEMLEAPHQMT
Peroxisome proliferator-activated receptor gamma (Homo sapiens), sequence (P37231 whole entry, looked up): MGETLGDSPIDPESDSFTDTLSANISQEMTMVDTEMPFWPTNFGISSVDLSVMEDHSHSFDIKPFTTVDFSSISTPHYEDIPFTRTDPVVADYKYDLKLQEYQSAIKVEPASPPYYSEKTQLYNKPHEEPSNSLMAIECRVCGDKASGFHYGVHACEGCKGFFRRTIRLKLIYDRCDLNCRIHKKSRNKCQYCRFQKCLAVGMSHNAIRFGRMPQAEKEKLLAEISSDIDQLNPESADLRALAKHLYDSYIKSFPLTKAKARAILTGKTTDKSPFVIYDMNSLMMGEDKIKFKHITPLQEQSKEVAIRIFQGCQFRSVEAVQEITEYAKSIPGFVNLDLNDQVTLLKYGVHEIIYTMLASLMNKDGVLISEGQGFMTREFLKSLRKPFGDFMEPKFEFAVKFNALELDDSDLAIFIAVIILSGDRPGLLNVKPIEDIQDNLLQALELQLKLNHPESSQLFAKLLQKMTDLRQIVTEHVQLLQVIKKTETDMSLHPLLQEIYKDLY

`CC(Oc1cccc(Cl)c1)C(=O)O` (stereo unspecified): the result in [1], in assay [2], in assay [3], in assay [4], in assay [5] and in assay [6] was inactive. Moreover, the outcome in [7], in assay [8], in [9], in [10], in assay [11] and in assay [12] was inactive. Further, the result in assay [13], in assay [14] and in assay [15] was inactive.
In the case of `N#CSCSC#N`, the half-maximal activity concentration (AC50) in assay [1] is 8.79 µM (active); in assay [2], 6.94 µM (active); in assay [4] it was 8.09 µM (active); in assay [6], 2.07 µM (active); in assay [11] it was 10.9 µM (active); in [13] it was 8.34 µM (active). The AC50 in [14] is 7.62 µM (active). Further, the call in assay [3], in assay [16], in assay [5], in assay [7], in assay [8] and in assay [9] was inactive. Further, the compound was called inactive in assay [17], in assay [18] and in [12].
Take `CCOP(=S)(OCC)OC(Cl)C(Cl)(Cl)Cl` (stereo unspecified): the AC50 in assay [1] is 14.6 µM (active); in assay [6], 32.1 µM (active); in assay [11], 14.7 µM (active); in [15], 12.2 µM (active). Also, the result in assay [2], in assay [3], in assay [16], in assay [5], in assay [7] and in assay [8] was inactive. Further, the compound was classed as inactive in [9], in assay [17], in assay [19], in assay [18], in [12] and in [13]. For the same compound, the result in [14] was inactive.
For `CCOC(=O)COc1cc(-c2nn(C)c(OC(F)F)c2Cl)c(F)cc1Cl`, the outcome in assay [1], in assay [2], in assay [3], in assay [16], in [5] and in [7] was inactive. For the same compound, the compound was called inactive in assay [9], in assay [10], in assay [17], in assay [19], in assay [18] and in [11]. The outcome in assay [13] and in assay [15] was inactive. Further, the AC50 is 15.5 µM (active) in [6], 29.6 µM (active) in assay [8] and 10.1 µM (active) in assay [14].
Consider `CN(C)NC(=O)CCC(=O)O`, for which the outcome in assay [1], in [2], in assay [3], in [4], in [5] and in assay [6] was inactive. Moreover, the result in [7], in [10], in assay [19], in assay [18], in assay [11] and in assay [13] was inactive. For the same compound, the outcome in assay [14] and in [15] was inactive.
For the compound `Cc1cc(C2CC2)nc(Nc2ccccc2)n1`, the outcome in assay [1], in [3], in assay [4], in [5], in assay [8] and in [9] was inactive. Further, the compound was called inactive in assay [10], in [17] and in assay [11]. Besides, the AC50 is 9.49 µM (active) in assay [2]; 15.8 µM (active) in assay [6]; 50 µM (active) in assay [7]; 75.3 µM (active) in [19]; 64 µM (active) in [18]; 32.1 µM (active) in [13]. Besides, the figures for the AC50 in assay [14] and in assay [15] were 17.8 µM (active) and 15.2 µM (active), respectively.
Consider `COc1ccc(C(=CC(=O)N2CCOCC2)c2ccc(Cl)cc2)cc1OC`, for which the outcome in assay [1], in [2], in [20], in [3], in assay [4] and in [6] was inactive. For the same compound, the result in assay [7], in assay [8], in [17], in assay [19], in assay [18] and in assay [14] was inactive. The values for the AC50 in assay [11], in assay [13] and in assay [15] were 10.2 µM (active), 6.59 µM (active) and 13.9 µM (active), respectively.
